Screen size: about 290,000 compounds; about 3,000 (1%) were called active. For the sample, actives were picked, then their nearest neighbours and some compounds at random. Unmarked numbers belong to inactive results. Rule as the data show it: active = inhibition mostly above about 36% (no sharp cut-off); inactive = mostly below about 34%.

The nature of the experiment: inhibition of NOD1-driven NF-kB reporter – cell-based, luminescence, uHTS, primary screen (AID 1578).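 Also: HEK-293T reporter cells stimulated with the NOD1 agonist gamma-tri-DAP.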 The note with it: NOD1-driven NF-kB luciferase reporter cells, at 4 µM, hits give high values. On the technique in general: A reporter such as luciferase makes a cellular process visible.
`O=C(Nc1ccccc1)Nc1ccc2ocnc2c1`: the inhibition (in general, the drop in the measured response relative to a control, in per cent) was -32.4%.
Take `CCOc1cc(Br)cc(C(c2c(C(=O)O)[nH]c3ccccc23)c2c(C(=O)O)[nH]c3ccccc23)c1O`: the inhibition is 18%.
Take `Cc1cc(OCc2ccc(C(=O)n3cccn3)o2)ccc1Cl`: the inhibition was -24.5%.
As for `Cc1cc(Cl)cc(C)c1OCCNCc1ccccc1`, the figure is -43.1%; as for `Cc1nnc(NC(=O)c2c(-c3ccccc3)noc2C)s1`, -0.4%; as for `CC(=O)NCC(=O)OC(C)C(=O)Nc1ccc(C(C)=O)cc1` (configuration not stated), -17.4%.
The figure for `Cc1ccc2[nH]cc(C(=O)CCl)c2c1` is 107% (active); for `Cc1ccc(OCCCCNC2CCCC(C)C2C)c(C)c1` (configuration not stated) it is -22.2%.
The figure for `O=C(CSc1nnc(C2COc3ccccc3O2)o1)N1CCN(c2ccccc2)CC1` (configuration not stated) is -24.7%.
In the case of `Clc1ccc(CN2CCc3c([nH]c4ccccc34)C2)cc1Cl`, the inhibition is -1.2%.
The figure for `CN(C)c1ccc(NC(=O)C(=O)C2C(=O)Nc3ccccc32)cc1` (configuration not stated) is -9.3%; for `CC1=CC(C)(C)Nc2ccc(OC(=O)CN3C(=O)c4ccccc4C3=O)cc21` it is 21.8%; for `CC(OC(=O)c1ccco1)C(=O)NC1CCCC1` (configuration not stated) it is -27.9%.
As for `Cc1nc(Nc2nc(CSc3nc4ccccc4[nH]3)cc(=O)[nH]2)nc2ccccc12`, the figure is -5.7%; as for `Cc1sc(NC(=O)CCl)c(C(=O)c2ccccc2)c1C`, 60.9% (active); as for `CC1=CC(=C2C(=O)c3ccccc3C2=O)C=C(C)N1C`, -1.3%.
Regarding `CSc1ccc(CN2CCC(Cc3ccccc3)CC2)cc1`, the inhibition was 80.3% (active).
As for `Cn1nnnc1SCC(=O)N1CCN(C(=O)c2ccco2)CC1`, the figure is -32.2%; as for `COC(=O)[C@H](Cc1ccccc1)NC(=O)NCCc1ccc(OC)cc1`, -0.3%; as for `COCCN1Cc2cccc(C(=O)Nc3cccc(-c4nc5ccccc5[nH]4)c3)c2C1=O`, -5.5%.
As for `O=C(O)c1cccc(COc2ccc(CO)cc2Cl)c1`, the figure is 99.2% (active); as for `COCc1cc(C2C(C(=O)c3ccco3)=C(O)C(=O)N2CCOCCO)ccc1O` (configuration not stated), -32.2%.
Take `COc1cc(CNc2cccc(C(=O)O)c2)cc(Br)c1OCC(=O)NC(C)(C)C`: the inhibition was 94.3% (active).
As for `O=C(NCC(=O)N(c1cccc(F)c1)C(C(=O)NC1CCCC1)c1ccco1)c1ccco1` (configuration not stated), the figure is -35.9%; as for `O=C(CCS(=O)(=O)c1ccccc1)Nc1nncs1`, 3.3%.
As for `Cc1ccc(C(C#N)c2ccc3c(C(F)(F)F)cc(C(F)(F)F)nc3n2)cc1` (configuration not stated), the figure is 30%.
The figure for `Cc1ccccc1C(=O)OCc1cnc(Cl)s1` is -8.8%.
Regarding `CCOC(=O)c1cnn(-c2nc3sc4c(c3c(=O)[nH]2)CCCC4)c1N`, the inhibition was 63.7% (active).
As for `C/C(=N\NC(=S)Nc1cccc(C)c1)c1ccccc1`, the figure is -16.7%; as for `CCOc1ccc2nc(C)cc(Nc3ccc(N4CCOCC4)cc3)c2c1`, -31.4%; as for `CCOC(=O)CNC(=O)CSc1nnc(NC(=O)c2ccccc2Cl)s1`, -7.6%.
The figure for `Cc1c(C(=O)N2CCCCC2)nn(-c2ccc(Cl)cc2)c(=O)c1C#N` is -10.3%; for `CC(=O)CSc1ccc(-c2nc3cc(C)c(C)cc3[nH]2)cn1` it is 58.4% (active).
As for `O=[N+]([O-])c1ccc(N=NN(CCO)CCO)cc1`, the figure is 6.1%; as for `CCOC(=O)c1cnn(-c2nc(SC)nc3sc4c(c23)CCCC4)c1N`, -0.3%; as for `COc1ccc(S(=O)(=O)n2c([N+](=O)[O-])cnc2C)cc1OC`, -2.3%.
Take `COc1ccc(CC(=O)NC(C)c2nnc(SCCOc3ccc(OC)cc3)n2C)cc1` (configuration not stated): the inhibition is -0.8%.
The figure for `Cc1cc2c(c(=O)n1Cc1cccnc1)C(c1cccs1)C(C#N)=C(N)O2` (configuration not stated) is 7%; for `O=C1CC(N2CCN(c3ccc(O)cc3)CC2)C(=O)N1c1ccc2c(c1)OCO2` (configuration not stated) it is -26.7%.
As to `CCOC(=O)CNC(=O)CSc1ncnc2c1cnn2Cc1ccccc1`, the inhibition is 55.8% (active).
As for `O=C(Cn1[nH]c(=O)c2ccccc2c1=O)Nc1cccc(S(=O)(=O)N2CCCCCC2)c1`, the figure is 55% (active); as for `Cc1nc2c(ccc3nc(NC(=O)Cc4ccccc4)sc32)s1`, -51.4%; as for `CCOc1ccc(NC(=O)CSc2nnc(N)s2)c([N+](=O)[O-])c1`, -24.6%.
The figure for `Cc1cnc(C(=O)Nc2ccc(N3CCOCC3)cc2)cn1` is -18.5%; for `CC(=O)Nc1cc(ON=C(C)C)cc([N+](=O)[O-])c1` it is -34.9%; for `Cc1oc(-c2ccc(Cl)cc2)nc1CN1CCC(C(=O)NCCCN2CCCC2=O)CC1` it is 17.3%.
As for `O=C(COc1ccccc1)Nc1ccc2[nH]ncc2c1`, the figure is -11.3%.
`O=C(CN(Cc1ccccc1)C(=O)CCC(=O)Nc1nccs1)NCc1ccco1`: the inhibition was -21.9%.
As for `Cc1[nH][nH]c(=O)c1C(c1c(C)[nH][nH]c1=O)c1cn(Cc2cccc3ccccc23)c2ccccc12`, the figure is 10.6%; as for `Cc1ccnc(Cc2ccccc2)n1`, -4.5%.
The figure for `O=C(NCc1cccc(C(F)(F)F)c1)C1CC(c2cccc(F)c2)=NO1` (configuration not stated) is -5%; for `CCN(CC)C(=S)SC1CCCCN(C(=O)c2ccccc2)C1=O` (configuration not stated) it is 65.6% (active); for `COc1ccc(C2NCCn3cccc32)cc1` (configuration not stated) it is 112% (active).
Consider `COc1ccc(/C=C/C(=O)Oc2ccc(C)cc2)cc1`, for which the inhibition was -12.4%.
The figure for `O=C(CS(=O)c1ccc(C(F)(F)F)cc1[N+](=O)[O-])Oc1ccccc1` (configuration not stated) is 21.2%; for `CN1CCN(C(c2ccc(C(F)(F)F)cc2)c2ccc3cccnc3c2O)CC1` (configuration not stated) it is 23.8%.
The figure for `CCC1(c2ccccc2)NC(=O)N(CC(=O)NCc2ccccc2OC)C1=O` (configuration not stated) is 0.8%.
As for `COc1ccc(N)cc1S(=O)(=O)Nc1ccccc1Cl`, the figure is 9.1%.
In the case of `CC1Cc2ccccc2N1c1ncnc2nc[nH]c12` (configuration not stated), the inhibition is 71.8% (active).
Consider `O=S(=O)(/N=C(/Nc1ccccn1)c1ccccc1)c1ccccc1`, for which the inhibition was 5.7%.
The figure for `Cc1cccc(C)c1NC(=S)NCCc1ccc(O)c(O)c1` is -28.1%; for `COc1ccc(CCNc2oc(COc3ccccc3F)nc2C#N)cc1OC` it is 21.4%; for `CC(=O)N1N=C2/C(=C/c3ccccc3)CCCC2C1c1ccccc1` (configuration not stated) it is 79.9% (active).
The figure for `COc1ccc(C(=O)OC(COc2ccccc2)Cn2ccnc2)cc1` (configuration not stated) is 2.7%; for `Cc1onc(-c2c(F)cccc2Cl)c1C(=O)NC1=NCCS1` it is -2%; for `Cc1ccc(S(=O)(=O)NNC(=O)c2ccc(O)cc2)cc1` it is -14.1%.
As for `O=S(=O)(c1ccc(Cl)cc1)N1CCC2(CC1)CO2`, the figure is -17.5%; as for `Cc1ccc(-n2c3c(c(=O)[nH]c2=O)C(NS(=O)(=O)c2ccc(Cl)cc2)(C(F)(F)F)C(=O)N3)cc1` (configuration not stated), -31.8%; as for `O=C(Cn1cnc2ccccc2c1=O)Nc1cccc(S(=O)(=O)N2CCCCC2)c1`, 3.7%.
On to `CS(=O)(=O)c1nc2ccccc2n1Cc1ccccc1`, for which the inhibition is 13.9%.
As for `O=C(Cn1c(=O)oc2cc(S(=O)(=O)N3CCCC3)ccc21)Nc1ccc(C(F)(F)F)cc1`, the figure is 8.8%; as for `CCN(CC)S(=O)(=O)c1ccc(NS(=O)(=O)c2ccc3oc(=O)[nH]c3c2)cc1`, 22.1%.
As for `CC(C)Cc1nc(N2CCN(C(=O)c3ccco3)CC2)c(C#N)c2c1CCC2`, the figure is -0.7%; as for `CCn1cc(C(=O)OCC(=O)c2cc(C)n(-c3cccc(C(F)(F)F)c3)c2C)c(=O)c2ccc(C)nc21`, 62.7% (active); as for `CC[n+]1c(-c2ccccc2)csc1Nc1c(C)n(C)n(-c2ccccc2)c1=O`, -17.7%.
The figure for `O=C(CN1CCN(C(=O)C2CCCO2)CC1)Nc1ccc(F)cc1` (configuration not stated) is -12%.
Take `CCC1Oc2ccc(C)cc2N(CC(=O)NCCN2CCOCC2)C1=O` (configuration not stated): the inhibition was -21%.
As for `Cn1nc([N+](=O)[O-])c(C(C#N)c2nc3ccccc3n2C)c(Cl)c1=O` (configuration not stated), the figure is 23.7%; as for `O=C(/C=C/c1ccccc1)c1ccccn1`, -15.9%.
On to `O=c1cc(N2CCN(c3ccc(F)cc3)CC2)[nH]c(=O)n1Cc1ccc(F)cc1`, for which the inhibition is -13%.
The figure for `C=CCCC(=O)NC1CC(C)(C)Cc2c1cnn2-c1ccc(OC)cc1` (configuration not stated) is -7%; for `CN(C)S(=O)(=O)c1cccc(NC(=O)c2cc3ccccc3o2)c1` it is -40.6%.
The figure for `Cc1ccc(C2=Nn3c(COc4ccc(Cl)cc4)nnc3SC2CC(=O)O)cc1` (configuration not stated) is 3.6%; for `CCC1CCCCN1S(=O)(=O)c1ccc(NC(=O)c2cccs2)cc1` (configuration not stated) it is -29.4%; for `Cc1ccc(CSc2nc3ccsc3c(=O)n2Cc2ccccn2)cc1` it is -0.8%.
Consider `NC(=O)C1CCN(C(=O)c2ccc3c(c2)S(=O)(=O)c2ccccc2C3=O)CC1`, for which the inhibition is 1.2%.
As to `Cc1ccc(S(=O)(=O)N(C)c2cc(S(=O)(=O)N3CCOCC3)c(C)cc2C)cc1`, the inhibition is -26.1%.
The figure for `COc1cc(C2c3[nH]c4ccccc4c3C[C@@H]3C(=O)N(Cc4ccco4)CC(=O)N23)cc(OC)c1OC` (some centres not stated) is -4.3%; for `CCOc1cccc(-c2nnc3sc(C4CCCCC4)nn23)c1` it is 66.8% (active).
The figure for `O=C(c1cccc(F)c1)N1C2C=CC(C2)C1(C(F)(F)F)C(F)(F)F` (configuration not stated) is 23%; for `O=C(Nc1ccccc1)c1c(F)cccc1F` it is -2.4%; for `Cc1cc(C)cc(NC(=O)C2CCN(S(=O)(=O)c3ccc4c(c3)NC(=O)C(C)S4)CC2)c1` (configuration not stated) it is -10.4%.
Turning to `COc1ccc(-n2c(C)c(C(C)=O)c(C(C)=O)c2C)cc1OC`, the inhibition was -0.8%.
As for `COc1nc(OC)nc(Oc2ccc(Cl)cc2[N+](=O)[O-])n1`, the figure is 0.6%; as for `CC1(C)CC2CC(C)(CN2c2ncnc3ccc(Br)cc23)C1` (configuration not stated), 39.1%; as for `CC(NC(=O)CCl)c1ccc(Cl)c(Cl)c1` (configuration not stated), 93.1% (active).
As for `Cc1ccc2[nH]c3c(c2c1)CCCC3C(N)=O` (configuration not stated), the figure is -44.3%.

For the origin of these results see PubChem BioAssay AID1578 (Sanford-Burnham Center for Chemical Genomics, 2009).
